The list is not random: actives were taken first. Their share in the collection is about 11%.
BAZ2B block: qHTS Assay for Inhibitors of BAZ2B; Bromodomain adjacent to zinc finger domain protein 2B (Homo sapiens), Q9UIF8; AlphaScreen BAZ2B-H3K14Ac peptide displacement; Potency, µM (series often up to 114 µM), without a hit: at the highest dose activity change, negative = inhibition, most hits filed as inhibitors; actives 4.4% (n = 360,000); AID 504333, 2011; also: % is scaled to controls: 0 for no effect and ±100 for the full control effect; nearly all actives have a fitted effect of over 60% in size
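Compounds, titrated to a top concentration of 110 uM, were incubated 30 min at room temperature with preformed BAZ2B/acetyl-K14 H3 peptide complex (50 nM each). Proximity signal was measured by AlphaScreen after 20 min with beads.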
HP1b binding inh: HTS for Inhibitors of HP1-beta Chromodomain Interactions with Methylated Histone Tails. Chromobox protein homolog 1 (Homo sapiens), P83916. AlphaScreen HP1-beta / biotin-H3K9me3 peptide binding. Potency, µM (highest dose often 114 µM), for inactives: at the highest dose activity change, negative = inhibition, usual class: inhibitors. actives 0.56% (n = 390,000); also: nearly all actives have a fitted effect of over 70% in size
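Compound inhibition of the preformed complex between 50 nM HP1-beta and 50 nM biotinylated H3K9me3 peptide was read by AlphaScreen. Buffer was PBS pH 7.4 with 0.01% Tween-20. Incubations ran 30 min at room temperature, with 10 ug/mL donor/acceptor beads.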
L3MBTL1 block: qHTS Assay for the Inhibitors of L3MBTL1; AlphaScreen L3MBTL1–H3K9me1 peptide binding; Potency, µM (series often up to 57.1 µM), for the others: top-dose activity, negative = inhibition, usual class: inhibitors; AID 485360, 2010; Lethal(3)malignant brain tumor-like protein 1 (Homo sapiens), Q9Y468; actives 0.66% (n = 230,000); also: % is scaled to controls: 0 for no effect and ±100 for the full control effect; nearly all actives have a fitted effect of over 60% in size
Target sequence (Q9Y468 whole entry, looked up): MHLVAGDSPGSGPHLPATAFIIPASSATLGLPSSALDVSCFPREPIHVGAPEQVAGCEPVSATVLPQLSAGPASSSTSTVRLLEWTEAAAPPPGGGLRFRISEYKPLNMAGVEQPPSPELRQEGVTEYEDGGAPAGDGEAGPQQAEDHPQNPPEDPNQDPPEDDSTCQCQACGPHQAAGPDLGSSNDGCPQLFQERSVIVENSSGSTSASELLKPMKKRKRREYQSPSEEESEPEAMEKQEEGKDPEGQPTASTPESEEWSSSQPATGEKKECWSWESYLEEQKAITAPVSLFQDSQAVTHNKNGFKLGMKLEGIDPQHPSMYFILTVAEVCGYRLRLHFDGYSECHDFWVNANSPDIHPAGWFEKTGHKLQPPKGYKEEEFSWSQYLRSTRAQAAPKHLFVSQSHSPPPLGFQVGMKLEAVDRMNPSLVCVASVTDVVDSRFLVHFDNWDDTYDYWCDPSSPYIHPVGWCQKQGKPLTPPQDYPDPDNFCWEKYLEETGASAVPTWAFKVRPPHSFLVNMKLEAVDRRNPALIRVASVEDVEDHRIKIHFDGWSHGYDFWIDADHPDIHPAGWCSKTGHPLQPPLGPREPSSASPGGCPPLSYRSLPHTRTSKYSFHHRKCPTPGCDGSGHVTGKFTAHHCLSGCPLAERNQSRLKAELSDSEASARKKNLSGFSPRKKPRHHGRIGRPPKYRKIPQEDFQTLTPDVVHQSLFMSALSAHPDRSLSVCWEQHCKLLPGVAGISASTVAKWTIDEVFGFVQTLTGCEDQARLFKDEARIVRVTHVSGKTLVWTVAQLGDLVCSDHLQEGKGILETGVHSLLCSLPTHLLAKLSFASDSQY
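AlphaScreen proximity signal between nickel-chelate acceptor and streptavidin donor beads (final 10 ug/mL) reports binding of 50 nM L3MBTL1 to 75 nM biotin-H3 K9me1 peptide; complex incubated with compounds 30 min at room temperature; cefsulodin titration as control.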
JMJD2A Tudor: qHTS Assay for Inhibitors of JMJD2A-Tudor Domain. Lysine-specific demethylase 4A (Homo sapiens), O75164. AlphaScreen JMJD2A-Tudor / H3K4me3 peptide binding. Potency, µM (titrated, usually from 114 µM), without a hit: top-dose activity change, negative = inhibition, usual class: inhibitors. actives 4.4% (n = 390,000). AID 504339, 2011; also: % is scaled to controls: 0 for no effect and ±100 for the full control effect; nearly all actives have a fitted effect of over 50% in size
G9a inh: qHTS Assay for Inhibitors of Histone Lysine Methyltransferase G9a; actives 8.8% (n = 350,000); G9a H3K9 monomethylation, AlphaScreen, 2 h; Potency, µM (top dose mostly 102 µM), for inactives: top-dose activity, negative = inhibition, usual class: inhibitors; also: % is scaled to controls: 0 for no effect and ±100 for the full control effect; nearly all actives have a fitted effect of over 75% in size
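Enzyme 20 nM + cpd, 15 min RT; add b-H3K9 pep 500 nM / SAM 20 uM; 2 h RT; anti-H3K9me1 Ab 0.5 ug/mL + SA donor / anti-rabbit acceptor beads 20 ug/mL each, 10 min; AlphaScreen read.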
Numbers without * were called inactive; ? = inconclusive; nt = not tested or not shown; [ ] = another dose, or the depositor's remark. Calls follow the shape of the dose curve; as a rule, active = well fitted inhibition curve with a large enough effect; inconclusive = small, poorly fitted or top-dose-only effect; inactive = no such curve, though single readings can be large or run the other way. Potency is read from the fitted curve at half-maximal effect.

SMILES | BAZ2B block | HP1b binding inh | L3MBTL1 block | JMJD2A Tudor | G9a inh
Cc1c(C)n(C)c2ccc(C(=O)NCc3cccc(F)c3)cc12 | ? | 0% | nt | ? | ?
Cc1ccc(S(=O)(=O)CCC(=O)OCC(=O)N2CCN(c3ccccc3)CC2)cc1 | 2% | 13% | 7% | -14% | 10%[2.33 µM]
COC(=O)Nc1nc2ccc(-c3n[nH]c(=O)c4ccccc34)cc2[nH]1 | ? | 11% | 0% | ? | 50µM*
COc1cc(C(=O)Nc2ccc(C#N)cc2)c([N+](=O)[O-])cc1OC | -1% | 19% | nt | -24% | -50%
CCCCn1c(SCc2nc3ccccc3s2)nc2ccccc2c1=O | 3% | 83% | 0% | -11% | 5%[59 µM]
COc1ccc(OC)c(-c2nnc3n2N=C(c2c(OC)cccc2OC)CS3)c1 | nt | nt | nt | -26% | nt
Cc1cc(C)nc(N/N=C/C2=C(N3CCOCC3)C(=C\c3ccc(Cl)cc3)/CC2)n1 | -32% | 3%[57 µM] | -10% | ? | ?
CCc1ccc(NC(=O)CSc2nc3c(c(=O)[nH]2)CN(Cc2ccc(C)cc2)CC3)cc1 | -24% | 60% | nt | -6% | -3%[59 µM]
CSc1ccccc1C(=O)Nc1ncn[nH]1 | ? | 44% | -23% | 79µM* | 1.6µM*
O=C(COc1ccc(Br)cc1)N/N=C1/SCC(=O)N1Cc1ccco1 | ? | ? | -14% | 16µM* | -44%
Cc1cccc(-n2c(O)c(C=Nc3ccccc3O)c3ccccc3c2=O)n1 | -25% | -12% | -12% | -19% | 23%
Cc1ccccc1-c1nc(C#N)c(N2CCCCC2)o1 | 22µM* | 45µM* | nt | ? | 35µM*
Cc1ccc2oc(C(=O)Nc3ccc(S(=O)(=O)N4CCCCC4C)cc3)cc(=O)c2c1 (stereo not given) | -12% | 31% | nt | -26% | -3%[59 µM]
CCc1ccc2ncc3c(-c4ccc(F)cc4)nn(CC(=O)NC4CCCCC4)c3c2c1 | 16% | 99% | nt | -23% | 18%[59 µM]
Cc1ccc(-n2c(Cn3ncc4ccccc4c3=O)n[nH]c2=S)cc1 | ? | 39% | 6%[11.4 µM] | 8.9µM* | 7.9µM*
Cc1ccc2oc(=O)c3cnn(CC(=O)N4CCN(c5ccc(F)cc5)CC4)c3c2c1 | -6% | 24% | nt | -8% | -1%[59 µM]
Cc1nc([N+](=O)[O-])c(Br)n1CC(=O)c1ccc(Cl)cc1 | -2% | 25% | nt | -24% | 50µM*
COc1ccc(C2=CSC3=NNC4(CCCCC4)NN23)cc1 | ? | ? | -8% | -34% | 40µM*
Cc1ccccc1NN=Nc1nc2c([nH]1)c(=O)n(C)c(=O)n2C | -30% | ? | -1% | ? | 4µM*
O=C(/C=C/c1ccc([N+](=O)[O-])cc1)Nc1cccc(C(=O)Nc2ccccc2C(=O)O)c1 | ? | ? | ? | ? | 45µM*
O=S(=O)(Nc1nc2ccccc2nc1N1CCN(c2ccccc2)CC1)c1ccc(F)cc1 | ? | -17% | -4% | ? | 50µM*
Cc1cc2cc(C(c3nnnn3C3CCCC3)N(Cc3cccnc3)Cc3ccco3)c(=O)[nH]c2cc1C (stereo not given) | -1% | 14% | nt | -29% | ?
Cc1ccc(CCNC(=O)C(C)n2nc(C)c3c(C)n(-c4ccccc4)nc3c2=O)cc1 (stereo not given) | -12% | -2% | nt | -15% | 58%
O=[N+]([O-])c1ccc(Oc2cc(NC3CCCCCCC3)c([N+](=O)[O-])cc2[N+](=O)[O-])cc1 | ? | -3% | -13% | ? | 40µM*
Cc1cccc(C(=O)Oc2csc(=S)n2C(=O)c2cccc(C)c2)c1 | ? | -30% | -7% | ? | 1.6µM*
SMILES | BAZ2B block | HP1b binding inh | L3MBTL1 block | JMJD2A Tudor | G9a inh
C=CC[n+]1ccc2ccccc2c1C | 3% | 10% | -3% | ? | -37%
c1c2c(cc3sc(N4CCCCC4)nc13)OCO2 | ? | -31% | -8% | -35% | 10µM*
CCOC(=O)c1cc(-c2ccccc2)n(-c2cccc(C(=O)N(CC)c3ccccc3)c2)c1C | 10µM* | -10% | nt | ? | ?
CCN(CC)C(=O)c1sc(NC(=O)c2ccc3c(c2)OCO3)c(C(N)=O)c1C | -10% | 14% | nt | 6% | nt
Cc1nnc(SCC(=O)Nc2sc3c(c2C#N)CCCCC3)n1N | -23% | -13% | nt | -14% | 14µM*
C#CCOCCOCCOCCNc1nc(N2CCN(C(=O)[C@H](CCCCN)n3cc([C@@H](N)[C@H](C)CC)nn3)CC2)nc(N2CCN(C(=O)[C@H](CCC(=O)O)n3cc([C@@H](N)CCSC)nn3)CC2)n1 | nt | 16% | 1% | 79µM* | nt
Clc1ccccc1-c1ncc2ccccn12 | 56µM* | ? | -16% | 18µM* | ?
Cc1sc2nc(-c3ccccn3)[nH]c(=O)c2c1-c1ccccc1 | -3% | 18% | -32% | -14% | 10µM*
O=S(=O)(c1ccccc1)N1CCN(Cc2ccccc2)CC1 | -4% | 24% | -1% | -22% | 21%
CCn1cc(C(=O)O)c(=O)c2cc(F)c(N3CCN(C(=S)NC(=O)c4c(OC)cccc4OC)CC3)cc21 | 56µM* | 4% | nt | ? | 35µM*
Cn1c(SCC(=O)c2ccc(O)c(O)c2)nnc1-c1cccs1 | 50µM* | -5% | -83% | 25µM* | nt
Cc1ncc(COC(=O)C(C)C)c2cc(C(=O)Nc3ccccc3C(F)(F)F)c(=O)oc12 | 8% | 57% | nt | -5% | 35%[59 µM]
COc1ccc(NC(=O)C(C)Sc2cc(-c3ccccc3)nc(C)n2)cc1Cl (stereo not given) | 1% | 49% | nt | 11% | 4%[59 µM]
O=Cc1ccc(-c2cccc(C(=O)O)c2)o1 | ? | 26% | ? | -22% | 50µM*
Cc1cc2oc(C(=O)Nc3ccc(S(=O)(=O)N4CCC(C)CC4)cc3)cc(=O)c2cc1C | -1% | 30% | nt | 9% | 13%[59 µM]
Cc1cc(C(C)(C)C)cc(C)c1Cn1c2[n+](c3ccc(C(F)(F)F)cc31)CCCCC2 | 1% | 3% | -2% | ? | -47%
CCOc1ccc(C(=O)NCC(=O)OCC(=O)c2ccc3c(c2)-c2ccccc2C3)cc1 | 13% | 55% | -7% | -4% | 71µM*
CC(C)CNC(=O)CN1c2cccc3cccc(c23)S1(=O)=O | 5% | 17% | nt | 5% | 14%
OC[C@H]1O[C@@H]2O[C@H]3[C@H](O)[C@@H](O)[C@@H](O[C@H]4[C@H](O)[C@@H](O)[C@@H](O[C@H]5[C@H](O)[C@@H](O)[C@@H](O[C@H]6[C@H](O)[C@@H](O)[C@@H](O[C@H]7[C@H](O)[C@@H](O)[C@@H](O[C@H]1[C@H](O)[C@H]2O)O[C@@H]7CO)O[C@@H]6CO)O[C@@H]5CO)O[C@@H]4CO)O[C@@H]3CO | -4% | 14% | nt | ? | 20%[12.7 µM]
O=C(NN1CCOCC1)c1cccc2ccccc12 | -4% | 2% | 6% | 50µM* | -10%
Cc1ccc(NS(=O)(=O)c2ccc3[nH]c(=O)[nH]c3c2)cc1C | nt | nt | nt | -14% | nt
O=C(O)c1ccccc1CC(CCc1ccccc1)C(=O)O (stereo not given) | nt | -9%[57 µM] | nt | 10µM* | nt
Cc1ccc(S(=O)(=O)N(CC(=O)Nc2c(C)cccc2C)c2cccc(Cl)c2)cc1 | -20% | 7% | nt | -11% | -3%[59 µM]
CCC(=O)Nc1nc(=S)ss1 | ? | ? | nt | -35% | 8.9µM*
Cc1cc(F)ccc1NCC(=O)Nc1ccccc1Br | 6% | 4% | -1% | -18% | 50µM*
O=C(c1cc(C2CC2)nn1-c1ccccc1)N1CCN(c2ccc(O)cc2)CC1 | ? | 71µM* | -17% | 32µM* | 2.8µM*

Compound activity (PubChem)
